According to paper PMC5540273 (PLoS ONE, 2017):

Columns and labels:
Conditions in all cases: concentration: 1 μM, replicates: in singlicate; n = 1
YES = system: T1, YES
T1 construct: gene YES1

YSK1 = system: T2, YSK1
T2 construct: gene STK25

YSK4 = system: T3, YSK4
T3 construct: gene MAP3K19

ZAK = system: ZAK
ZAP70 = system: ZAP70
p38-alpha = system: T4, p38-alpha
T4 construct: gene MAPK14

p38-beta = system: T5, p38-beta
T5 construct: gene MAPK11

p38-delta = system: p38-delta
p38-gamma = system: T6, p38-gamma
T6 construct: gene MAPK12
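Also: KINOMEscan kinase panel screen.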

Compound	%Inh (YES) [%]	%Inh (YSK1) [%]	%Inh (YSK4) [%]	%Inh (ZAK) [%]	%Inh (ZAP70) [%]	%Inh (p38-alpha) [%]	%Inh (p38-beta) [%]	%Inh (p38-delta) [%]	%Inh (p38-gamma) [%]
CS(=O)(=O)c1ccc(-c2c(-c3ncn[nH]3)sc(N3CCOCC3)c2C#N)cc1	13	0	18	0	0	6	11	34	33
Cc1c(Cn2ccn3c(=O)cc(N4CCOCC4)nc23)cccc1C(F)(F)F [GSK2289044]	3	0	43	8	0	0	0	12	12
NC(=O)c1nnc2ccccc2c1N	0	2	88	0	0	71	0	0	43
Cc1cccc(-c2nc(Nc3ccc4[nH]ncc4c3)c3ccccc3n2)n1 [GW857175]	13	0	19	0	31	0	32	0	50
COc1ccccc1-c1ccc2c(NC(=O)C3CC3)n[nH]c2n1 [SB-711239]	0	0	0	0	13	26	9	6	2
O=C(Nc1ccccc1)Nc1cccc(Oc2ccc3nccn3n2)c1	0	0	87	35	0	0	0	0	19
Cc1cccc(-c2nc(-c3ccc(S(C)(=O)=O)cc3)sc2-c2ccnc(NCCc3ccccc3)c2)c1	0	11	0	29	9	82	40	12	16
Cl.Oc1ccc(-c2nc(-c3ccccc3)[nH]c2-c2ccncc2)cc1 [SB-428218]	17	4	13	10	0	63	0	43	0
O=c1cc(N2CCOCC2)nc2n(Cc3cccc(Cl)c3Cl)ccn12 [GSK2286295]	14	8	23	6	0	0	0	40	27
Cl.NC(=O)c1cccc(Nc2nccc(Nc3ccc(Oc4cccc(Cl)c4)c(Cl)c3)n2)c1 [GW659008]	54	0	0	53	0	8	0	38	0
CS(=O)(=O)c1ccc(-c2nc3n(c2-c2ccncc2)CCC3)cc1 [SKF-105942]	33	5	1	0	0	0	0	31	14
COc1cccc(NC(=O)NC2CCN(c3ccnc(Nc4ccc(F)cc4)n3)C2)c1 (stereo not drawn) [GSK1379721]	0	10	3	42	0	4	0	35	2
O=C(Nc1n[nH]c2cc(-c3cccc(F)c3F)ccc12)C1CC1 [SB-733894]	0	0	74	0	60	0	2	0	24
COC(=O)c1c(-c2ccccc2)c2cc(C(=O)O)ccc2c(=O)n1Cc1ccccc1	0	0	0	0	31	24	19	21	0
O=S(=O)(c1ccc(-c2ccnc3[nH]ccc23)cc1)N1CCCC1 [GSK846226]	8	21	63	0	0	6	0	11	6
COc1cccc(-c2cc(-c3c[nH]nc3-c3ccccn3)ccn2)c1 [GW680338]	0	0	0	0	10	27	7	20	0
CC1=C(C(=O)Nc2cc3cn[nH]c3cc2F)C(c2ccc(C(F)(F)F)cc2)CC(=O)N1 (stereo not drawn) [GSK429286]	17	0	9	9	0	0	0	21	0
COc1ccc2nc(-c3cccc(C)n3)nc(Nc3ccncc3)c2c1 [GSK204919]	13	0	13	0	0	58	0	12	0
